This is a sample that favours compounds with a hit; in the whole collection about 14% have one here.
Giardia FBPA inh-1 = Giardia lamblia aldolase inhibition | A8B2U2 | purified Giardia FBPA | Potency, µM (doses to about 59.6 µM), most hits filed as inhibitors | 290,000 compounds, 0.71% hits | AID 2451; note: nearly all actives have a fitted effect of over 55% in size
Target sequence (A8B2U2 whole entry, looked up): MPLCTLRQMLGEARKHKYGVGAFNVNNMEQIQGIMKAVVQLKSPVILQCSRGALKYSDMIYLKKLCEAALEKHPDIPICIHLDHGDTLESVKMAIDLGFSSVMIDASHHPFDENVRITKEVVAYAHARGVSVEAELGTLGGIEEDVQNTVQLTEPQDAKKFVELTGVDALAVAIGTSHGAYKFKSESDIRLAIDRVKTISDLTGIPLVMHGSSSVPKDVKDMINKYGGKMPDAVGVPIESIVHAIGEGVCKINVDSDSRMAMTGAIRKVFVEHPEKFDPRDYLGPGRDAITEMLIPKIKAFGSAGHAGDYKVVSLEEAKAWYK
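40 nM FBPA preincubated 10 min at RT with compound (up to 57.5 uM final), then substrate plus GAPDH/TPI/NAD/arsenate coupling and diaphorase/resazurin added. Fluorescence read after 20 min at RT, 525/598 nm.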
Cycloheximide cs = affects cycloheximide protein synthesis inhibition readout, counter-screen. cell reporter, cycloheximide protein synthesis inhibition counterscreen. max response, %. 300,000 compounds, 12% hits. AID 2314; in the data active = max response mostly above about 13%, no sharp cut-off; inactive = mostly below about 14%; note: read at 38.3 µM for the half of the compounds with a filed dose
NS1 inh = blocks influenza NS1 protein function. Potency, µM (titrated, usually from 46.1 µM). 270,000 compounds, 0.4% hits; calls by dose curve; note: actives are rising curves; nearly all actives have a fitted effect of over 50% in size
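Compounds were scored for reversing the slow growth caused by influenza A NS1 in S. cerevisiae, measured by optical density at 600 nm. Assay medium contained 2% galactose at pH 6.0; NS1-free yeast of the same strain were the positive control.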
LmPK inh = LmPK (Leishmania mexicana) enzyme inhibition; 290,000 compounds, 0.37% hits; purified LmPK, Kinase-Glo ATP luminescence, 1 h; Potency, µM (highest dose often 57.5 µM), hits mostly inhibitors
Target sequence (Q27686 whole entry, looked up): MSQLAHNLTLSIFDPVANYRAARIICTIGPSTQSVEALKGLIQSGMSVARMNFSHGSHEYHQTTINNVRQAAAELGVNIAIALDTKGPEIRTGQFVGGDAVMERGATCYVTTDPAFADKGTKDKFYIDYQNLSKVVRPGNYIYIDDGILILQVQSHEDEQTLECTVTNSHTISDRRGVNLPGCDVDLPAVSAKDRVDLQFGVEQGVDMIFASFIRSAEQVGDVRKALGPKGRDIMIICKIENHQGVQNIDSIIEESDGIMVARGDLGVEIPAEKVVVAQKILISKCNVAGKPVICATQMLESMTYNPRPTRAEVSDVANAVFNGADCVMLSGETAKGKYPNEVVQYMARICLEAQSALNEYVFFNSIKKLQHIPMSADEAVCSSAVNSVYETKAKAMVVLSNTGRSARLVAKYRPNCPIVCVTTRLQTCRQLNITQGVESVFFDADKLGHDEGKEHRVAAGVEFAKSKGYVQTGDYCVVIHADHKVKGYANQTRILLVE
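qHTS format; LmPK 0.1 nM; substrates PEP 0.5 mM and ADP 0.1 mM. One-hour room-temperature incubation, then coupled luciferase luminescence; 0.5 nM enzyme wells mark activation.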
Shiga inhibitor = blocks Shiga toxin action in Vero cells | Vero cells, Shiga toxin protein synthesis inhibition reporter | inhibition, % at 38.7 µM | 290,000 compounds, 9.2% hits | AID 2315; in the data active = inhibition mostly above about 28%, no sharp cut-off; inactive = mostly below about 43%
Giardia growth = Giardia lamblia growth inhibition; Giardia lamblia trophozoite growth inhibition; Potency, µM (series often up to 57.5 µM), actives largely listed as inhibitors; shares compounds with Giardia FBPA inh-1; 1,500 compounds, 5% hits;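 note: trophozoites exposed to compound for 48 h at 37 °C; nearly all actives have a fitted effect of over 70% in size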
Mammalian tox = mammalian cytotoxicity of Giardia aldolase inhibitor hits. mammalian cell viability counter-screen, qHTS. 1,500 compounds, 4% hits. Potency, µM (series often up to 57.5 µM), usual class: inhibitors. shares compounds with Giardia FBPA inh-1. AID 2786;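 note: Chinese hamster ovary cells used as mammalian cytotoxicity surrogate; viability measured as cellular ATP by luminescence; compound exposure lasted 48 h before reading; nearly all actives have a fitted effect of over 60% in size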
Giardia FBPA inh-2 = confirmation of Giardia fructose-bisphosphate aldolase inhibitors; shares compounds with Giardia FBPA inh-1; purified Giardia aldolase enzyme activity, qHTS; Potency, µM (series often up to 57.5 µM), most hits filed as inhibitors; 1,500 compounds, 5% hits; AID 2787; note: nearly all actives have a fitted effect of over 45% in size
Rabbit aldolase = selectivity test for Giardia aldolase inhibitors: rabbit aldolase | AID 2794 | Potency, µM (series often up to 57.5 µM), most hits filed as inhibitors | 1,500 compounds, 4% hits | Rabbit muscle FBPA enzyme inhibition, selectivity counter-screen | shares compounds with Giardia FBPA inh-1; note: nearly all actives have a fitted effect of over 60% in size
GAPDH coupling = GAPDH inhibition flagged for Giardia aldolase hits; shares compounds with Giardia FBPA inh-1; GAPDH coupling enzyme counterscreen, biochemical, qHTS; Potency, µM (doses to about 57.5 µM), hits mostly inhibitors; 1,500 compounds, 6% hits; AID 2795; note: nearly all actives have a fitted effect of over 55% in size
Of the large screens only hits and unclear results are named; the others gave an inactive call (follow-up assays come after a bar, where shown); [ ] = another dose, or the depositor's remark. Unless noted, calls come from the whole dose curve; as a rule, active = well fitted curve in the direction sought with a large enough effect; inconclusive = small, poorly fitted or top-dose-only effect, or another doubt; inactive = no such curve, though single readings can be large; an effect the other way counts as inactive or inconclusive.

CC(=O)O[C@H](C(=O)O[C@@H]1C[C@@H](CCC[C@H]2O[C@H](C(=O)OC(C)C)CC[C@@H]2C)O[C@@H](CC#N)C1)c1ccccc1	none (no result: Cycloheximide cs, NS1 inh, LmPK inh, Shiga inhibitor)
COc1cccc2c1cc1c(=O)n(CC(=O)NCCCN3CCN(C)CC3)nc(C)n12	none (no result: Giardia FBPA inh-1)
COc1c(O)ccc(/C=C(\C#N)c2nc3ccccc3[nH]2)c1[N+](=O)[O-]	Giardia FBPA inh-1 inconclusive, Cycloheximide cs 40.5, Shiga inhibitor 63.9 | Giardia growth inconclusive | Mammalian tox inactive | Giardia FBPA inh-2 inactive | Rabbit aldolase inactive | GAPDH coupling inactive
S=C(NCC(c1ccco1)N1CCCC1)Nc1ccccc1 (centres undefined)	none (no result: NS1 inh)
Cn1ncc(Br)c1C(=O)Nc1cccc(C(F)(F)F)c1	none
CCC(Sc1nc2ccncc2[nH]1)C(=O)Nc1ccc(C)c(Cl)c1 (centres undefined)	Giardia FBPA inh-1 inconclusive
O=C(N/N=C/c1ccccn1)C1CC1	none
Nn1c(Cc2ccccc2F)n[nH]c1=S	Giardia FBPA inh-1 14.1µM (no result: NS1 inh) | Giardia growth inactive | Mammalian tox inactive | Giardia FBPA inh-2 inactive | Rabbit aldolase inactive | GAPDH coupling inactive
O=C(CCCN1C(=O)/C(=C\c2cccs2)SC1=S)Nc1cccc(C(=O)O)c1	none (no result: NS1 inh)
CCOC(=O)C1CCN(Cc2ccccn2)CC1	Giardia FBPA inh-1 17.8µM | Giardia growth inconclusive | Mammalian tox inactive | Giardia FBPA inh-2 inactive | Rabbit aldolase inactive | GAPDH coupling inactive
COc1ccc(Cc2n[nH]c(=S)n2N)cc1OC	Giardia FBPA inh-1 12.6µM | Giardia growth inactive | Mammalian tox inactive | Giardia FBPA inh-2 inactive | Rabbit aldolase inactive | GAPDH coupling inactive
O=C(CNC(=O)c1cccnc1)N=Nc1c(O)[nH]c2c(Br)cc(Br)cc12	Giardia FBPA inh-1 28.2µM | Giardia growth inactive[10.4 µM] | Mammalian tox inactive | Giardia FBPA inh-2 inactive | Rabbit aldolase inactive | GAPDH coupling inactive
O=C1CS/C(=N/N=C\c2ccn[nH]2)N1	Giardia FBPA inh-1 17.7µM | Giardia growth inconclusive | Mammalian tox inactive | Giardia FBPA inh-2 inactive | Rabbit aldolase inactive | GAPDH coupling inactive
C=CCNC(=S)N/N=C(\C)c1cccnc1	Giardia FBPA inh-1 16µM | Giardia growth inactive | Mammalian tox inactive | Giardia FBPA inh-2 inactive | Rabbit aldolase inactive | GAPDH coupling inactive
c1ccc2nc3c(nc2c1)CCc1nonc1-3	none
CCOc1cc(/C=C2\SC(=Nc3ccc(CC)cc3)NC2=O)ccc1OCC(=O)O	none
COc1cccc(C(=O)N2CCN(Cc3ccccn3)CC2)c1	Giardia FBPA inh-1 25.1µM | Giardia growth inactive | Mammalian tox inactive | Giardia FBPA inh-2 inactive | Rabbit aldolase inactive | GAPDH coupling inactive
C[C@H](NC(=O)[C@H]1N2C(=O)c3ccccc3C2SC1(C)C)C(=O)N1CCN(C)CC1 (some centres undefined)	none
Cc1ccc(N=Nc2c(O)ccc3n[nH]nc23)cc1	Giardia FBPA inh-1 15.8µM, Cycloheximide cs 41.6, LmPK inh inconclusive, Shiga inhibitor 103.4 | Giardia growth inconclusive | Mammalian tox inactive | Giardia FBPA inh-2 inconclusive | Rabbit aldolase inactive | GAPDH coupling inactive
O=C1/C(=C/c2ccco2)SC(=S)N1c1cccnc1	Giardia FBPA inh-1 8.89µM | Giardia growth inconclusive | Mammalian tox inactive | Giardia FBPA inh-2 inactive | Rabbit aldolase inactive | GAPDH coupling inactive
O=c1nc(N/N=C/c2ccccn2)cn[nH]1	Giardia FBPA inh-1 0.706µM, Cycloheximide cs 45.9, Shiga inhibitor 125.3 | Giardia growth inactive | Mammalian tox inconclusive | Giardia FBPA inh-2 inactive | Rabbit aldolase inactive | GAPDH coupling inactive
CN1CCN(Cc2cc(C(C)(C)C)c(O)c(C(C)(C)C)c2)CC1	Giardia FBPA inh-1 inconclusive
CSc1cc2c(cc1C(F)(F)F)N(C(=O)Nc1cccnc1)CC2	none (no result: NS1 inh, LmPK inh)
CCn1c(SCC(=O)N2CCCC2)nc2c(c1=O)SCC2	none (no result: Giardia FBPA inh-1)
CN(C)c1ccc(C(=O)Nc2nnc(C3=COCCO3)o2)cc1	Giardia FBPA inh-1 18µM (no result: NS1 inh) | Giardia growth inconclusive | Mammalian tox inactive | Giardia FBPA inh-2 inactive | Rabbit aldolase inactive | GAPDH coupling inactive
O=C(CCCCCNC(=O)c1ccccc1)N=Nc1c(O)[nH]c2c(Br)cc(Br)cc12	none
O=[N+]([O-])c1ccccc1/C=C/CN1CCSCC1	Giardia FBPA inh-1 16µM | Giardia growth inconclusive | Mammalian tox inactive | Giardia FBPA inh-2 inactive | Rabbit aldolase inactive | GAPDH coupling inactive
COc1ccc(CCNC(=O)/C(C#N)=C/c2ccc(OCC(=O)NCC3CCCO3)cc2)cc1OC (centres undefined)	none
CN(c1ccccc1)S(=O)(=O)c1ccc(C(=O)Nc2nnc(C3=COCCO3)o2)cc1	Giardia FBPA inh-1 11µM | Giardia growth inconclusive | Mammalian tox inactive | Giardia FBPA inh-2 inactive | Rabbit aldolase inactive | GAPDH coupling inactive
Cc1ccc(C(=O)N2CCN(C)CC2)cc1S(=O)(=O)N1CCCCCC1	none (no result: Giardia FBPA inh-1)
Cc1ccc(/C=N/Nc2cn[nH]c(=O)n2)o1	Giardia FBPA inh-1 17.7µM, Cycloheximide cs 24.4, Shiga inhibitor 87.8 | Giardia growth inactive[10.4 µM] | Mammalian tox inactive | Giardia FBPA inh-2 inactive | Rabbit aldolase inactive | GAPDH coupling inactive
O=C(NCCCN1CCCCC1)C1CCN(S(=O)(=O)N2CCC3(CC2)OCCO3)CC1	NS1 inh inconclusive
N#C/C(=C\c1ccc(C(=O)O)cc1)c1ccccn1	LmPK inh inconclusive (no result: NS1 inh)
O=C(CCSc1ccccc1)Nc1nnc(-c2cccs2)o1	Giardia FBPA inh-1 16µM | Giardia growth inactive[10.4 µM] | Mammalian tox inactive | Giardia FBPA inh-2 inactive | Rabbit aldolase inactive | GAPDH coupling inactive
Cn1ccnc1P(=S)(c1nccn1C)c1nccn1C	Giardia FBPA inh-1 7.94µM | Giardia growth inactive | Mammalian tox inactive | Giardia FBPA inh-2 inactive | Rabbit aldolase inactive | GAPDH coupling inactive
O=C(NNC(=O)c1ccc(S(=O)(=O)N2CCCCC2)cc1)c1ccc(F)cc1	none
N#Cc1ccc(C(=O)Nc2nnc(-c3cccs3)o2)cc1	Giardia FBPA inh-1 inconclusive
O=c1cnnc(N/N=C/c2ccccn2)[nH]1	Giardia FBPA inh-1 0.792µM | Giardia growth inactive | Mammalian tox inconclusive | Giardia FBPA inh-2 inactive | Rabbit aldolase inactive | GAPDH coupling inactive
Cc1cccc(C(=O)Nc2nnc(C3=COCCO3)o2)c1	Giardia FBPA inh-1 18µM | Giardia growth inconclusive | Mammalian tox inactive | Giardia FBPA inh-2 inactive | Rabbit aldolase inactive | GAPDH coupling inactive
CCN(CC)C(=O)CSc1nc2cc3c(cc2c(=O)n1CCCC(=O)NCc1ccc(OC)cc1)OCO3	none (no result: NS1 inh)
Cc1ccc(NC(=O)CCN2CC(C)OC(C)C2)cc1 (centres undefined)	Giardia FBPA inh-1 inconclusive (no result: Shiga inhibitor)

Compound activity as filed in PubChem BioAssay.
